This is part of a sample that, as a whole, favours compounds with a hit. Of some 83,000 tested, about 20% had one in any assay.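 Activity criterion: percent growth below 10, measured after cells in 96-well plates were exposed to a single compound concentration for 48 hours.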 Active and inactive are the calls of the source.
What follows are compounds tested on SK-MEL-5 melanoma (assay: NCI-60 one-dose screen, 48 h (100 = growth as untreated, 0 = no growth, -100 = all killed)). Details: 10 µM unless noted.

Row | SMILES | growth
1 | COc1ccc(-c2nc(N=Nc3c(O)[nH]c4ccccc34)nc(N3CCOCC3)c2C#N)cc1 | 57.5% (inactive)
2 | COc1cc2nc(-c3ccc(C(F)(F)F)cc3)cc(OCCN3CCCC3)c2cc1OC | 84.4% (inactive)
3 | NC(=S)N/N=C(/c1ccccc1)c1ccccc1N | 92.3% (inactive)
4 | C=C(C)[C@@H]1CC[C@]2(C=O)CC[C@]3(C)[C@H](CC[C@@H]4[C@@]5(C)CCCNC(C)(C)[C@@H]5CC[C@]43C)[C@@H]12 | 66% (inactive)
5 | CCCNC(=O)Oc1ccc(/C(=C(\C)c2ccccc2)c2ccc(OCCN3CCCCC3)cc2)cc1 | 77.8% (inactive)
6 | CCOC(=O)Oc1c(OC)cc(C(=O)O[C@@H]2C[C@@H]3CN4CCc5c([nH]c6cc(OC)ccc56)[C@H]4C[C@@H]3[C@H](C(=O)OC)[C@H]2OC)cc1OC | 86.1% (inactive)
7 | COc1ccc(OC)c(/C=C/[C@H]2O[C@@H](C)[C@H](O)[C@@H]2O)c1 | 103% (inactive)
8 | CCC(=O)c1ccc(O)c(OC)c1 | 98.6% (inactive)
9 | Clc1cc(Cl)cc(N2N=C(c3cccc(Nc4ccncc4)c3)CC2c2ccccc2)c1 (stereo unspecified) | 79.9% (inactive)
10 | Fc1cc(C2=NNC(c3ccc[nH]3)C2)ccc1-n1ccc(C(F)(F)F)n1 (stereo unspecified) | 98% (inactive)
11 | Clc1nc(Nc2ccccc2)nc(Nc2ccccc2)n1 | 99.8% (inactive)
12 | Cn1c(=O)c2[nH]c(CCCc3nc4c([nH]3)c(=O)n(C)c(=O)n4C)nc2n(C)c1=O | 103% (inactive)
13 | C=C1C(=O)O[C@H]2[C@H]1CC/C(COC(=O)NCCc1c[nH]c3ccc(Cl)cc13)=C\CC[C@@]1(C)O[C@@H]21 | -15.2% (active)
14 | Cc1[nH]c(C(=O)Nc2ccccc2OCc2cccc(C(=O)NCCN)c2)c(Cl)c1Cl | 95.3% (inactive)
15 | COc1cc2oc(-c3cccc(C(=O)Nc4ccc(Cl)cc4)c3)cc(=O)c2c(OC)c1OC | -60.1% (active)
16 | O=C(Nc1nc2ccc(S(=O)(=O)Nc3ccc(C4(C(F)(F)F)CC4)cc3)cc2[nH]1)c1cnccn1 | 26.1% (inactive)
17 | CCCCCCCCCCN=C(N)N=C(N)N | 4.63% (active)
18 | CC(C)NC(=O)N1C(=O)CCC1NNC(=O)c1ccc([N+](=O)[O-])cc1 (stereo unspecified) | 105% (inactive)
19 | N#Cc1cc(-c2nc3ccccc3s2)c(=O)n(NS(=O)(=O)c2ccc(Cl)cc2)c1N | 99.5% (inactive)

Row | SMILES | growth
20 | O=C1c2ccccc2-c2c1c1c(NCCCO)nc3ccccc3c1n2Cc1ccccc1 | -82.6% (active)
21 | COC(=O)N[C@H]1CCc2cc(OC)c(OC)c(OC)c2-c2ccc(SC)c(=O)cc21 | -42.9% (active)
22 | COc1nccnn1 | 104% (inactive)
23 | Cc1ccc(C(=O)Nc2ccccc2C(=O)N/N=C(\c2ccccc2)c2ccccn2)cc1 | -4.18% (active)
24 | CCCCN(CCCC)CCc1c(C)cc(C)c(CCN(CCCC)CCCC)c1O | 0.474% (active)
25 | Nc1cc(N)c2cccnc2c1O | 62.9% (inactive)
26 | CN1CCCC1=Nc1ccccc1 | 104% (inactive)
27 | COc1ccc(CNC(=O)COc2ccc(/C=N/Nc3nc4ccccc4s3)cc2)cc1 | 23.6% (inactive)
28 | O=C1OC(=O)C2C1CC=CC2c1ccccc1 (stereo unspecified) | 98.6% (inactive)
29 | COc1ccc(CC(C)=C(c2ccc(OCCN(C)C)cc2)c2ccc(OCCN(C)C)cc2)cc1 | 84.2% (inactive)
30 | O=C(N=Nc1c(O)[nH]c2ccc(F)cc12)c1cc2ccccc2[nH]1 | 99.7% (inactive)
31 | O=S(=O)(NCCNc1nccc(-c2c(-c3cccc(F)c3)nc3occn23)n1)c1cccc2ccccc12 | 30% (inactive)
32 | O=S(=O)(c1ccc(N/N=C\c2ccccc2)cc1)c1ccc(N/N=C/c2ccccc2)cc1 | 74.7% (inactive)
33 | CCOc1ccc(/C=N/Nc2cc(C)nc3ccc(Cl)cc23)cc1 | 66.2% (inactive)
34 | CC(C)Cc1ccc(C(C)C(=O)NCc2c[nH]c3ccc(Cl)cc23)cc1 (stereo unspecified) | 85.4% (inactive)
35 | COc1ccccc1OCC(=O)N1CCCCCC1 | 100% (inactive)
36 | Nc1nc(SN=Nc2ccc(S(N)(=O)=O)cc2)c2[nH]cnc2n1 | 46.7% (inactive)
37 | COc1ccc(C2CC(n3nnnc3-c3ccccc3)=NN2)cc1 (stereo unspecified) | 70.7% (inactive)
38 | CC(c1ccccc1)n1ccnc1CO (stereo unspecified) | 93.4% (inactive)

Each compound was assayed on UACC-62 melanoma in the same assay as above. Details: 10 µM unless noted.

Row | SMILES | growth
39 | COc1ccc(-c2nc(N=Nc3c(O)[nH]c4ccccc34)nc(N3CCOCC3)c2C#N)cc1 | 50.3% (inactive)
40 | COc1cc2nc(-c3ccc(C(F)(F)F)cc3)cc(OCCN3CCCC3)c2cc1OC | 93.3% (inactive)
41 | NC(=S)N/N=C(/c1ccccc1)c1ccccc1N | 93.9% (inactive)
42 | C=C(C)[C@@H]1CC[C@]2(C=O)CC[C@]3(C)[C@H](CC[C@@H]4[C@@]5(C)CCCNC(C)(C)[C@@H]5CC[C@]43C)[C@@H]12 | 69.9% (inactive)
43 | CCCNC(=O)Oc1ccc(/C(=C(\C)c2ccccc2)c2ccc(OCCN3CCCCC3)cc2)cc1 | 70.6% (inactive)
44 | CCOC(=O)Oc1c(OC)cc(C(=O)O[C@@H]2C[C@@H]3CN4CCc5c([nH]c6cc(OC)ccc56)[C@H]4C[C@@H]3[C@H](C(=O)OC)[C@H]2OC)cc1OC | 87.8% (inactive)
45 | COc1ccc(OC)c(/C=C/[C@H]2O[C@@H](C)[C@H](O)[C@@H]2O)c1 | 100% (inactive)
46 | CCC(=O)c1ccc(O)c(OC)c1 | 95.5% (inactive)
47 | Clc1cc(Cl)cc(N2N=C(c3cccc(Nc4ccncc4)c3)CC2c2ccccc2)c1 (stereo unspecified) | 99% (inactive)
48 | Fc1cc(C2=NNC(c3ccc[nH]3)C2)ccc1-n1ccc(C(F)(F)F)n1 (stereo unspecified) | 81.3% (inactive)
49 | Clc1nc(Nc2ccccc2)nc(Nc2ccccc2)n1 | 96.3% (inactive)
50 | Cn1c(=O)c2[nH]c(CCCc3nc4c([nH]3)c(=O)n(C)c(=O)n4C)nc2n(C)c1=O | 96.8% (inactive)
51 | C=C1C(=O)O[C@H]2[C@H]1CC/C(COC(=O)NCCc1c[nH]c3ccc(Cl)cc13)=C\CC[C@@]1(C)O[C@@H]21 | -51.7% (active)
52 | Cc1[nH]c(C(=O)Nc2ccccc2OCc2cccc(C(=O)NCCN)c2)c(Cl)c1Cl | 92.6% (inactive)
53 | COc1cc2oc(-c3cccc(C(=O)Nc4ccc(Cl)cc4)c3)cc(=O)c2c(OC)c1OC | -9.87% (active)
54 | O=C(Nc1nc2ccc(S(=O)(=O)Nc3ccc(C4(C(F)(F)F)CC4)cc3)cc2[nH]1)c1cnccn1 | 40% (inactive)
55 | CCCCCCCCCCN=C(N)N=C(N)N | 37.2% (inactive)
56 | CC(C)NC(=O)N1C(=O)CCC1NNC(=O)c1ccc([N+](=O)[O-])cc1 (stereo unspecified) | 98.1% (inactive)
57 | N#Cc1cc(-c2nc3ccccc3s2)c(=O)n(NS(=O)(=O)c2ccc(Cl)cc2)c1N | 88.2% (inactive)

Row | SMILES | growth
58 | O=C1c2ccccc2-c2c1c1c(NCCCO)nc3ccccc3c1n2Cc1ccccc1 | 17.5% (inactive)
59 | COC(=O)N[C@H]1CCc2cc(OC)c(OC)c(OC)c2-c2ccc(SC)c(=O)cc21 | 34.9% (inactive)
60 | COc1nccnn1 | 98.9% (inactive)
61 | Cc1ccc(C(=O)Nc2ccccc2C(=O)N/N=C(\c2ccccc2)c2ccccn2)cc1 | 5.33% (active)
62 | CCCCN(CCCC)CCc1c(C)cc(C)c(CCN(CCCC)CCCC)c1O | 3.34% (active)
63 | Nc1cc(N)c2cccnc2c1O | 43% (inactive)
64 | CN1CCCC1=Nc1ccccc1 | 91.4% (inactive)
65 | COc1ccc(CNC(=O)COc2ccc(/C=N/Nc3nc4ccccc4s3)cc2)cc1 | 34% (inactive)
66 | O=C1OC(=O)C2C1CC=CC2c1ccccc1 (stereo unspecified) | 94.4% (inactive)
67 | COc1ccc(CC(C)=C(c2ccc(OCCN(C)C)cc2)c2ccc(OCCN(C)C)cc2)cc1 | 39.1% (inactive)
68 | O=C(N=Nc1c(O)[nH]c2ccc(F)cc12)c1cc2ccccc2[nH]1 | 96.1% (inactive)
69 | O=S(=O)(NCCNc1nccc(-c2c(-c3cccc(F)c3)nc3occn23)n1)c1cccc2ccccc12 | 45.1% (inactive)
70 | O=S(=O)(c1ccc(N/N=C\c2ccccc2)cc1)c1ccc(N/N=C/c2ccccc2)cc1 | 70.8% (inactive)
71 | CCOc1ccc(/C=N/Nc2cc(C)nc3ccc(Cl)cc23)cc1 | 68.2% (inactive)
72 | CC(C)Cc1ccc(C(C)C(=O)NCc2c[nH]c3ccc(Cl)cc23)cc1 (stereo unspecified) | 66.6% (inactive)
73 | COc1ccccc1OCC(=O)N1CCCCCC1 | 99.4% (inactive)
74 | Nc1nc(SN=Nc2ccc(S(N)(=O)=O)cc2)c2[nH]cnc2n1 | 0.536% (active)
75 | COc1ccc(C2CC(n3nnnc3-c3ccccc3)=NN2)cc1 (stereo unspecified) | 13.4% (inactive)
76 | CC(c1ccccc1)n1ccnc1CO (stereo unspecified) | 104% (inactive)

Source: PubChem BioAssay (NCI)
